This assay can be described thus: modulators of mitochondrial supercomplex assembly, cell-based, luminescence, Hoechst nuclei count (AID 1645838).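 As to all read-outs here: control cybrid cells.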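 As to z-score: higher means more mitochondrial supercomplex formation.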 The conditions noted are these: Cells, luminescence/Hoechst cell count ratio, supercomplex reporter; for z-score: stronger effect = higher value; for cell count: measured here: cell number, Hoechst nuclei count.
Where [1] appears, read: library stock concentration (final well concentration not given) 80 uM.
The mark [2] stands for this setting: library stock concentration (final well concentration not given) 400 uM.
Where [3] appears, read: library stock concentration (final well concentration not given) 2 mM.
[4] abbreviates: library stock concentration (final well concentration not given) 10 mM.
Where [5] appears, read: library stock concentration (final well concentration not given) 46 uM.
Where [6] appears, read: library stock concentration (final well concentration not given) 278 uM.
[7] abbreviates: library stock concentration (final well concentration not given) 1.67 mM.

Several values for one entry are separate records, joined by “and”; a condition that tells them apart may be missing. Identical values can stand only once. Screen size: about 2,000 compounds; about 100 (5%) were called active. Rule as the data show it: active = z-score above about 2; inactive = the rest. Shown is part of a subset that was picked to be rich in actives.

Regarding `CCCCC/C=C\C/C=C\C/C=C\C/C=C\CCCC(=O)N[C@@H](C)CO`, the z-score is 0.0527 (inactive) and the cell count is 5800.

With `CCCCC/C=C\C/C=C\C/C=C\C/C=C\CCCC(=O)NC(CO)CO`, the z-score was 4 (active) and the cell count was found to be 4470.

In the case of `CCCCC/C=C\C/C=C\C/C=C\C/C=C\CCCC(=O)N[C@H](C)CO`, the z-score was -0.466 (inactive) and the cell count is 6100.

On to `CNCCCCCCN(C)N(O)N=O`, for which the z-score was 0.0102 (inactive) and the cell count is 6050.

As for `CCCCCCC(=O)O[C@H]1CC[C@H]2[C@@H]3C=CC4=CC(=O)CC[C@]4(C)[C@H]3CC[C@]12C`, the z-score was -0.283 (inactive) and the cell count came to 5360.

`COC1C(OC(=O)NC(=O)CCl)CC[C@]2(CO2)[C@@H]1[C@@]1(C)OC1CC=C(C)C` (stereo not given in full): the z-score reads like this: under setting [1], -0.0262 (inactive); under setting [2], 0.199 (inactive); under setting [3], 1.06 (inactive); under setting [4], 2.72 (active). The cell count reads like this: under setting [1], 3980; under setting [2], 3760; under setting [3], 3110; under setting [4], 1800.

`c1cc2cc(N3CCNCC3)ccc2cn1`: the z-score was 0.406 (inactive) and the cell count is 4610.

As to `CCCCC/C=C\C/C=C\C/C=C\C/C=C\CCCC(=O)NCCc1ccc(O)c(O)c1`, the z-score is 0.0355 (inactive) and the cell count is 5380.

Turning to `CS(=O)CCCCN=C=S` (stereo not given), the outcome (library stock 10 mM) is “inactive; censored for cell count”. Also, the z-score under setting [1] is -0.41 (inactive), the z-score under setting [2] was -0.338 (inactive) and the z-score under setting [3] was 0.15 (inactive). Besides, the cell count runs as follows: under setting [1], 6580; under setting [2], 6460; under setting [3], 5610.

Consider `CCCCCCCC/C=C\CCCCCCCC(=O)N[C@H](C)CO`, for which the z-score is 0.127 (inactive) and the cell count worked out at 5170.

For `CCCCCCC(=O)CCCCCC/C=C/C[C@@H](O)[C@H](O)[C@@](N)(CO)C(=O)O`, the z-score was 5.47 (active) and the cell count was 4740.

Take `CCCCC/C=C\C/C=C\CCCCCCCC(=O)NCCO`: the outcome was “inactive; censored for cell count”.

For the compound `CCCCC/C=C\C/C=C\C/C=C\C/C=C\CCCC(=O)Nc1ccc([N+](=O)[O-])cc1`, the z-score is -0.128 (inactive) and the cell count was 5210.

Regarding `CCCCC/C=C\C/C=C\C/C=C\C/C=C\CCCC(=O)NCCc1c[nH]c2ccc(O)cc12`, the z-score was 1.36 (inactive) and the cell count stood at 5300.

Turning to `O=NN(O)N1CCC[C@H]1C(=O)O`, the z-score is -0.00248 (inactive) and the cell count was found to be 5130.

On to `CN=C(NS(=O)(=O)c1ccc(Cl)cc1)N1C[C@@H](c2ccccc2)C(c2ccc(Cl)cc2)=N1`, for which the z-score was -0.26 (inactive) and the cell count was 5290.

Consider `Cc1sc2c(c1C)C(c1ccc(Cl)cc1)=NC(CC(=O)OC(C)(C)C)c1nnc(C)n1-2` (stereo not given), for which the z-score by setting is: under setting [1], 1.22 (inactive); under setting [2], 2.15 (active); under setting [3], 4.36 (active); under setting [4], 5.69 (active). In addition, the cell count was found to be 5120 under setting [1], 4600 under setting [2], 3540 under setting [3] and 2860 under setting [4].

`Cc1sc2c(c1C)C(c1ccc(Cl)cc1)=NC(CC(=O)Nc1ccc(O)cc1)c1nnc(C)n1-2` (stereo not given): the z-score by setting is: under setting [1], 1.4 (inactive); under setting [2], 3.81 (active); under setting [3], 7.81 (active); under setting [4], 8.99 (active). The cell count worked out at 5230 under setting [1], 4010 under setting [2], 2830 under setting [3] and 2330 under setting [4].

Regarding `Cc1sc2c(c1C)C(c1ccc(Cl)cc1)=NC(CC(N)=O)c1nnc(C)n1-2` (stereo not given), the z-score runs as follows: under setting [5], 0.632 (inactive); under setting [6], 2.69 (active); under setting [7], 7.71 (active); under setting [4], 10.6 (active). Moreover, the cell count runs as follows: under setting [5], 5970; under setting [6], 4460; under setting [7], 2880; under setting [4], 2360.

Take `C[N@@+]1(CC2CC2)CC[C@]23c4c5ccc(O)c4OC2C(=O)CC[C@@]3(O)C1C5` (stereo not given in full): the z-score reads like this: under setting [1], 0.853 (inactive); under setting [2], 0.439 (inactive); under setting [3], 1.12 (inactive); under setting [4], 0.0218 (inactive). Further, the cell count under setting [1] turned out to be 4560, the cell count under setting [2] was found to be 4560, the cell count under setting [3] amounted to 3990 and the cell count under setting [4] stood at 4440.

With `CN=C(NS(=O)(=O)c1ccc(Cl)cc1)N1CC(c2ccccc2)C(c2ccc(Cl)cc2)=N1` (stereo not given), the z-score was 0.263 (inactive) and the cell count came out at 4560.

Regarding `CCCC(=O)N[C@H]1CCOC1=O`, the z-score is -0.00429 (inactive) and the cell count came out at 5280.

As for `O=C1C(=O)c2cccc3cccc1c23`, under “library stock 10 mM”, the outcome is “inactive; censored for cell count”. Also, the z-score by setting is: under setting [1], -0.293 (inactive); under setting [2], -0.13 (inactive); under setting [3], 0.0237 (inactive). Besides, the cell count was determined as 5390 under setting [1], 5120 under setting [2] and 4940 under setting [3].

Regarding `CCCCC/C=C\C/C=C\C/C=C\C/C=C\CCCC(=O)OCCN`, the z-score was -1.23 (inactive) and the cell count is 5760.

With `COc1nc(C)nc(NC(=O)NS(=O)(=O)c2ccccc2Cl)n1`, the z-score is 0.223 (inactive) under setting [5], 0.421 (inactive) under setting [6], 0.438 (inactive) under setting [7] and 0.591 (inactive) under setting [4]. In addition, the cell count stood at 6660 under setting [5], 6640 under setting [6], 6690 under setting [7] and 6980 under setting [4].

For `NC(=NCCCC(N)C(=O)O)N[N+](=O)[O-]` (stereo not given), the z-score is -0.276 (inactive) under setting [5], -0.202 (inactive) under setting [6], -0.093 (inactive) under setting [7] and -0.00821 (inactive) under setting [4]. In addition, the cell count is 5020 under setting [5], 4960 under setting [6], 5010 under setting [7] and 4490 under setting [4].

`O=C(NC(COc1ccc2[nH]c(=O)[nH]c2c1)c1ccccc1)c1cccn(Cc2ccc(F)c(F)c2)c1=O` (stereo not given): the z-score is -0.974 (inactive) and -0.18 (inactive) under setting [1]; -0.76 (inactive) and -0.318 (inactive) under setting [2]; -0.629 (inactive) and -0.22 (inactive) under setting [3]; -0.746 (inactive) and -0.664 (inactive) under setting [4]. Moreover, the cell count under setting [1] is 5360 and 6280; the cell count under setting [2] is 4530 and 6370; the cell count under setting [3] was 5030 and 6190; the cell count under setting [4] is 4470 and 5840.

Take `CCCN(CCCN)N(O)N=O`: the z-score was 0.0434 (inactive) and the cell count worked out at 5220.

With `COc1ccc2cc(C(C#N)OC(=O)OCC3OC3c3ccccc3)ccc2c1` (stereo not given), the z-score is -0.334 (inactive) and the cell count was 4870.

Take `CCCCCCCCCCCCCCCCOC[C@@H](O)COP(=O)([O-])OCC[N+](C)(C)C`: the z-score was -1.65 (inactive) and the cell count was 5770.

As to `CCCC[C@@H](C)C(OC(=O)C[C@@H](CC(=O)O)C(=O)O)C(C[C@@H](C)C[C@H](O)CCCC[C@@H](O)C[C@H](O)[C@H](C)N)OC(=O)C[C@@H](CC(=O)O)C(=O)O` (stereo not given in full), the z-score was -0.0113 (inactive) and the cell count is 5860.

On to `NCCc1c(Cl)cccc1Cl`, for which the z-score under setting [1] is 0.124 (inactive), the z-score under setting [2] was 0.256 (inactive), the z-score under setting [3] is 0.163 (inactive) and the z-score under setting [4] was -0.533 (inactive). The cell count by setting is: under setting [1], 5290; under setting [2], 5420; under setting [3], 5540; under setting [4], 5250.

For `CCCCCCCCCCCCCCCC(=O)OC[C@H](COP(=O)([O-])OCC[N+](C)(C)C)OC(=O)CCCC=O`, the z-score is 0.248 (inactive) and the cell count came to 4750.

On to `Cc1nc(-c2ccc(-c3ccc(C(=O)N4CCc5cc6c(cc54)C4(CCN(C)CC4)CO6)cc3)c(C)c2)no1`, for which the z-score by setting is: under setting [1], -0.255 (inactive); under setting [2], 0.0819 (inactive); under setting [3], -0.0801 (inactive); under setting [4], 3.86 (active). For the same compound, the cell count reads like this: under setting [1], 5300; under setting [2], 5160; under setting [3], 5100; under setting [4], 1770.

On to `CC1CNCCc2ccc(Cl)cc21` (stereo not given), for which the z-score under setting [1] is -0.315 (inactive), the z-score under setting [2] is -0.24 (inactive), the z-score under setting [3] is -0.135 (inactive) and the z-score under setting [4] was -0.0867 (inactive). Besides, the cell count under setting [1] stood at 6030, the cell count under setting [2] was determined as 5570, the cell count under setting [3] was 5830 and the cell count under setting [4] came to 5720.
